# Results taken from the supplement of paper PMC3334620.
# The full ranking holds about 33,000 sequences; the median of “E-score (-0.5 to 0.5)” is about -0.035, and the highest 2% start at about 0.35. What follows is part of a selection rich in the highest values, with near analogues and random picks from the rest.
# Molecular target: T1, Pdr3 (UniProt P33200)
# T1 sequence: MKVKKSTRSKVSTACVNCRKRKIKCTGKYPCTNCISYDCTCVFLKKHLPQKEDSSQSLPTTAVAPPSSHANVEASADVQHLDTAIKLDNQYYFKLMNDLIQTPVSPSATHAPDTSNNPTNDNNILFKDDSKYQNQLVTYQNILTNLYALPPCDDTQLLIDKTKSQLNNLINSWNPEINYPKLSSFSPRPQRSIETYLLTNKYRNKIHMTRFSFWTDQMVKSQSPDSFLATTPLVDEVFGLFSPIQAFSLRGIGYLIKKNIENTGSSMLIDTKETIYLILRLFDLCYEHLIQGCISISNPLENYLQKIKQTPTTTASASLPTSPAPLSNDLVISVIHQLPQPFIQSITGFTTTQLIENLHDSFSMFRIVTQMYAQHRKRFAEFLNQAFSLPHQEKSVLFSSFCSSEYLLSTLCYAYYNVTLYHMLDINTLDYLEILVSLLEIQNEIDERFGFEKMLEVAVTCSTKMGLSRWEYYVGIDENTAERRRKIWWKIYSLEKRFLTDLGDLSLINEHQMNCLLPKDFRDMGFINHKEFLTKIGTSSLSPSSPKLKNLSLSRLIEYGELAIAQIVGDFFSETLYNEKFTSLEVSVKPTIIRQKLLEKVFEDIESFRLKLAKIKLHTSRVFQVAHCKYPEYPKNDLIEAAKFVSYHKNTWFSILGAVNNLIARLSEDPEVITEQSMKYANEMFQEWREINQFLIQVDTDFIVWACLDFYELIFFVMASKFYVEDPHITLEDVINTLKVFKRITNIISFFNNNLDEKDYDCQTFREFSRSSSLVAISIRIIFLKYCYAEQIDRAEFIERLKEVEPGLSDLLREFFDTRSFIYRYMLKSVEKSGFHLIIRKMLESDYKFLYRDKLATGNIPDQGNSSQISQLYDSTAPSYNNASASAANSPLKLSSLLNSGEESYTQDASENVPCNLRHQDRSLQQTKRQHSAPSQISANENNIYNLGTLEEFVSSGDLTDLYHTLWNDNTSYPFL
# Assay: PBM E-score (8-mer binding enrichment) (E-score (-0.5 to 0.5)); higher = stronger / more preferred TF binding
# Conditions: protein concentration: 200 nM; construct: GST-full length
# Method in brief: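 Universal all-10-mer Agilent arrays, fresh or stripped once, were converted to double-stranded form by primer extension. GST-tagged yeast transcription factors from PURExpress in vitro transcription/translation, full-length or DNA-binding domain only, were applied at about 100-200 nM and detected with fluorescent anti-GST. After masliner normalisation, the Universal PBM Analysis Suite scored each ungapped eight-base word together with its reverse complement by E-score.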
row,Sequence,PBM E-score
1,GAATCAGC,-0.124
2,GCGGCTTA,-0.0127
3,CCGGTCGA,0.167
4,CCGGGTTC,0.411
5,CCTCCGTA,0.222
6,CCCCGGTA,0.122
7,ATACGGAA,0.439
8,ATCGGACC,0.313
9,AATCCCAT,-0.0271
10,GACACGGA,0.393
11,CGCCAGTA,0.00965
12,AGGTCCGA,0.305
13,CGTGCGGA,0.177
14,ACAGAGCC,-0.128
15,ATAGTCAT,-0.0921
16,ACCGTTCT,-0.0192
17,CGGAGATA,0.386
18,GGTTTCGA,0.134
19,ATCCGCAT,0.267
20,ACTTCCCA,-0.0401
21,AATCGGAT,0.317
22,AATCCGAA,0.0894
23,ATGTGGTA,-0.0392
24,AGTCTTAG,-0.224

row,Sequence,PBM E-score
1,CTATTGAC,-0.153
2,CGATCCCA,0.067
3,AACTCCGG,0.416
4,ACGTTCCG,0.445
5,TCTCGTAA,-0.0824
6,CAAATTGC,0.0819
7,CGGGGATC,0.28
8,CTACGGAA,0.407
9,TATTCCGA,0.407
10,AGCATTTG,-0.0766
11,ATCTCCGA,0.324
12,AATTCGCA,0.255
13,ACCGGCGC,0.228
14,ATCGGACA,0.221
15,CGTAACAC,-0.0629
16,CGGAATAG,0.418
17,CCATCCCG,0.31
18,CATGTGCG,0.0377
19,CCTCGGAC,0.282
20,CCGGATTA,0.385
21,AACGGAGC,0.275
22,CATTCCGC,0.421
23,ATCTGGGG,-0.109
24,CCTCTAAC,-0.199

row,Sequence,PBM E-score
1,ACTACCCT,-0.179
2,ACTTAACC,-0.166
3,AAACTTAG,-0.216
4,GGGAACAA,0.188
5,AGTCCGGG,0.301
6,ACCGCCCG,0.227
7,ACGCCGAC,0.163
8,CACCCGTA,0.151
9,AAAGTTCC,0.2
10,ACCCGGTC,0.199
11,GCGACCTA,0.0108
12,GCGGAGCA,0.304
13,CGGGTTCC,0.414
14,AATTCCCC,0.203
15,AAAACGGA,0.314
16,GATCCATC,0.232
17,TCCGGAGA,0.44
18,AGCGCGGA,0.331
19,CGGTGTAG,-0.0315
20,CCGGAGCA,0.401
21,ATTGTTCC,0.378
22,CCGACGAA,0.193
23,CCTCCGTC,0.15
24,CTCCGTTA,0.216

row,Sequence,PBM E-score
1,GATCTGCA,-0.0215
2,GTCACGGA,0.415
3,ACTGCCCG,0.179
4,GACGCTAA,-0.213
5,AACCGCCA,-0.0357
6,AGCGAACG,-0.134
7,GGTTGCCA,0.233
8,ACCGGCCG,0.35
9,GTCCCGTA,0.159
10,CCGGGACC,0.413
11,AGGCCTTA,-0.254
12,GTTCCGAA,0.471
13,GTCGCGAC,0.38
14,AGGATAAC,-0.212
15,CCTAGACG,0.012
16,GCGGAAGC,0.347
17,CCGCCCGC,0.241
18,CCGGGGAC,0.234
19,GCAACGGA,0.413
20,ATCCGCCC,0.251
21,CTCGCTGC,0.00281
22,CACGGGAA,0.223
